Consider eight molecules from PubChem BioAssay (NCI).

Among the test systems are HCT-15 colon; SNB-75 CNS; SNB-19 CNS; U251 CNS; PC-3 prostate; SK-MEL-5 melanoma; UACC-62 melanoma; LOX IMVI melanoma; SK-MEL-28 melanoma; SK-MEL-2 melanoma; EKVX NSCLC; SN12C renal; UO-31 renal; TK-10 renal; CAKI-1 renal; A498 renal; MOLT-4 leukemia; ACHN renal; CCRF-CEM leukemia.
Test in all cases: NCI-60 one-dose screen, 48 h (100 = growth as untreated, 0 = no growth, -100 = all killed)
What all share (conditions): 10 µM unless noted

Each structure is given as a SMILES string. About 83,000 compounds went through this panel and 20% of them were active in at least one assay; those are over-represented in the sample as a whole.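 96-well plates, one dose, 48 hours. Percent growth reported; active if below 10.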 Values without a mark were called inactive. Active and inactive are the calls of the source.

As to `CCN1C(=O)/C(=c2\sc3n(c2=O)NC2C(N=3)N(CC)C(=O)N2CC)c2ccccc21` (configuration not stated), the growth in the assay with HCT-15 colon is 33.7%; with SNB-75 CNS, 7.11% (active); with SNB-19 CNS, 50.8%; in the assay with U251 CNS, 33.4%; in the assay with PC-3 prostate, 29.6%; in the assay with SK-MEL-5 melanoma, 30.9%. Besides, the growth with UACC-62 melanoma is 43.9%; in the assay with LOX IMVI melanoma, 55.4%; with SK-MEL-28 melanoma, 55.5%; in the assay on SK-MEL-2 melanoma, 65.8%; in the assay on EKVX NSCLC, 60.4%; in the assay on SN12C renal, 43.8%. The growth with UO-31 renal is 48.9%; in the assay with TK-10 renal it was 83.3%; in the assay on CAKI-1 renal, 42.1%; in the assay on A498 renal, -17.8% (active); with MOLT-4 leukemia, 58.9%.

Take `Cc1[nH]n(-c2cccc(Cl)c2)c(=O)c1/C=C1\C=Nc2ccc(Br)cc21`: the growth was 59.2% with HCT-15 colon; -13.5% (active) in the assay on SNB-75 CNS; 78.1% in the assay with SNB-19 CNS; 7.54% (active) in the assay on U251 CNS; 31.2% with PC-3 prostate; 60.4% in the assay on SK-MEL-5 melanoma. Also, the growth in the assay with UACC-62 melanoma is 37.4%; in the assay on LOX IMVI melanoma, 4.2% (active); with SK-MEL-28 melanoma, 71.2%; in the assay with SK-MEL-2 melanoma, 73.4%; with EKVX NSCLC, 41.1%; with SN12C renal it was 3.46% (active). In addition, the growth was -9.91% (active) in the assay with UO-31 renal; -51.3% (active) in the assay on TK-10 renal; 11.6% in the assay with ACHN renal; 22.4% in the assay with CAKI-1 renal; 6.42% (active) with CCRF-CEM leukemia; 26.9% in the assay on MOLT-4 leukemia.

In the case of `Cc1ccc(C2C3CC4CCCCC4N3[C@@]3(C(=O)Nc4cc(Cl)ccc43)C2C(=O)c2nc3ccccc3[nH]2)cc1` (some centres not stated), the growth in the assay on HCT-15 colon is 21.5%; in the assay on SNB-75 CNS, 45.1%; in the assay on SNB-19 CNS it was 49.7%; in the assay on U251 CNS it was 38%; in the assay with PC-3 prostate, 25.3%; with SK-MEL-5 melanoma, 45%. Also, the growth was 54.7% in the assay with UACC-62 melanoma; 29.7% in the assay on LOX IMVI melanoma; 66.2% in the assay with SK-MEL-28 melanoma; 59.7% in the assay on SK-MEL-2 melanoma; 27.3% with EKVX NSCLC; 44.8% with SN12C renal. Besides, the growth was 19.8% with UO-31 renal; 39.6% in the assay with TK-10 renal; 40.5% in the assay on ACHN renal; 16.5% in the assay on CAKI-1 renal; 27.8% in the assay on CCRF-CEM leukemia; 2.61% (active) in the assay on MOLT-4 leukemia.

For `Clc1ccc(C2CC(c3cccc(Nc4ccncc4)c3)=NN2c2ccccc2)cc1` (configuration not stated), the growth was -48.4% (active) in the assay with HCT-15 colon; 76.2% in the assay on SNB-75 CNS; 79.7% in the assay on SNB-19 CNS; -11.4% (active) in the assay with U251 CNS; 36% with PC-3 prostate; 68.6% with SK-MEL-5 melanoma. In addition, the growth in the assay with UACC-62 melanoma is 93.9%; with LOX IMVI melanoma it was 25.6%; with SK-MEL-28 melanoma it was 9.8% (active); in the assay with SK-MEL-2 melanoma, 83.7%; in the assay with SN12C renal it was 76.6%; in the assay on UO-31 renal it was 63.2%. Further, the growth was 57.4% in the assay with TK-10 renal; 78.1% in the assay with ACHN renal; 52.6% with CAKI-1 renal; 84% with A498 renal; 36.7% in the assay on CCRF-CEM leukemia; -6.03% (active) with MOLT-4 leukemia.

Regarding `Clc1ccc(N2N=C(c3cccc(Nc4ccncc4)c3)CC2c2ccc(Br)cc2)cc1` (configuration not stated), the growth was -74.7% (active) in the assay with HCT-15 colon; 79.2% in the assay with SNB-75 CNS; 80.8% in the assay on SNB-19 CNS; -41.5% (active) in the assay on U251 CNS; 22% in the assay on PC-3 prostate; 68.6% in the assay with SK-MEL-5 melanoma. Moreover, the growth in the assay with LOX IMVI melanoma is -96% (active); with SK-MEL-28 melanoma, -85.5% (active); with SK-MEL-2 melanoma, 94.7%; in the assay on SN12C renal, 54.3%; in the assay with UO-31 renal, 43.2%; with ACHN renal, 2.34% (active). For the same molecule, the growth in the assay on CAKI-1 renal was 27.3%; with A498 renal, 71.6%; with CCRF-CEM leukemia, 3.27% (active); in the assay with MOLT-4 leukemia, -0.295% (active).

With `COc1cc(NCCN(CC(C)C)C2CCCC2)c2ncccc2c1`, the growth was 73.8% with HCT-15 colon; 89.4% in the assay on SNB-75 CNS; 97.6% in the assay on SNB-19 CNS; 94.1% with U251 CNS; 85.2% with PC-3 prostate; 97.2% in the assay on SK-MEL-5 melanoma. In addition, the growth is 92.8% with UACC-62 melanoma; 89.8% in the assay on LOX IMVI melanoma; 101% in the assay on SK-MEL-28 melanoma; 89.2% with SK-MEL-2 melanoma; 95.2% in the assay with EKVX NSCLC; 93.1% in the assay with SN12C renal. Further, the growth is 83.7% in the assay with UO-31 renal; 109% with TK-10 renal; 82.2% in the assay with ACHN renal; 97.1% with CAKI-1 renal; 75% with A498 renal; 121% in the assay with CCRF-CEM leukemia. In addition, the growth in the assay on MOLT-4 leukemia is 90.9%.

In the case of `C(=C\c1n(Cc2ccc3ccccc3c2)c(-c2ccccc2)c(-c2ccccc2)[n+]1Cc1ccc2ccccc2c1)/c1ccccc1`, the growth was -81.2% (active) with HCT-15 colon; -99.9% (active) in the assay with SNB-75 CNS; -93.7% (active) in the assay on SNB-19 CNS; -80.6% (active) in the assay on U251 CNS; -81.2% (active) in the assay on PC-3 prostate; -99.1% (active) with SK-MEL-5 melanoma. The growth in the assay with UACC-62 melanoma is -89.9% (active); in the assay with LOX IMVI melanoma, -96% (active); in the assay with SK-MEL-28 melanoma it was -80.8% (active); in the assay with SK-MEL-2 melanoma, -68.7% (active); in the assay on SN12C renal, -91% (active); in the assay with UO-31 renal, -99.1% (active). Also, the growth was -81.8% (active) with TK-10 renal; -94.9% (active) in the assay with ACHN renal; -100% (active) with CAKI-1 renal; -17.8% (active) in the assay with CCRF-CEM leukemia; -43.5% (active) in the assay with MOLT-4 leukemia.

With `COc1cc(-c2nc3sccn3c2-c2ccnc(NCCNS(=O)(=O)c3ccc(F)cc3)n2)ccc1F`, the growth in the assay on HCT-15 colon is 13.2%; with SNB-75 CNS, 52.7%; in the assay with SNB-19 CNS, 35.7%; in the assay with U251 CNS it was 17.5%; with PC-3 prostate, 6.16% (active); in the assay with SK-MEL-5 melanoma, -75.3% (active). Also, the growth with UACC-62 melanoma is -65.2% (active); in the assay on LOX IMVI melanoma, 4.75% (active); in the assay on SK-MEL-28 melanoma, 19.2%; in the assay with SK-MEL-2 melanoma, -38.3% (active); in the assay on EKVX NSCLC, 23.6%; in the assay on SN12C renal, 15.1%. In addition, the growth in the assay on UO-31 renal is -11.1% (active); with TK-10 renal, 20.2%; in the assay on ACHN renal, 0.0766% (active); with CAKI-1 renal it was 8.83% (active); in the assay with A498 renal, 22.5%; in the assay with CCRF-CEM leukemia it was 2.47% (active). The growth in the assay on MOLT-4 leukemia is -15.4% (active).
